# From PubChem BioAssay
# In the library only some 6.7% were active in any assay of this set; here they are far more common.
# T cruzi growth-1 = blocks T. cruzi growth in NIH3T3 culture; T. cruzi beta-gal in NIH3T3, GalScreen luminescence, 90 h; inhibition, % at 8.34 µM; actives 5.9% (n = 77,000); AID 624255;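 active = mean inhibition above about 93%, with at least 55% of replicates each passing it, limit read from the data, passing the limit was not always enough; inconclusive = only one of those two conditions holds; inactive = neither condition holds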
# C diff growth = blocks growth of Clostridium difficile | growth activity, negative = inhibition, % at 16 µg/mL (by protocol) | actives 0.25% (n = 86,000) | Clostridium difficile clinical isolate growth, OD600, 24 h; active compounds read low;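 active = mean growth activity at or below -80% and every replicate also at or below -80%; inconclusive = mean at or below -80% but some replicate above -80%; inactive = mean growth activity above -80%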;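 also: 0% = DMSO wells and -100% = levofloxacin 16 µg/mL wells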
# Pf Dd2 growth = P. falciparum Dd2 growth inhibition; SYBR Green, 72 h; active compounds read low; activity change, % at 10 µM; actives 2.3% (n = 94,000); AID 1159554; in the data active = activity change below about -80%; inconclusive = no clear call, values can overlap the other calls
# T cruzi growth-2 = blocks T. cruzi growth in NIH3T3 host cells; shares compounds with T cruzi growth-1; T. cruzi beta-gal in NIH3T3, GalScreen luminescence, 90 h; inhibition, % at 8.35 µM; actives 72% (n = 5,600); AID 651739;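 active = mean replicate inhibition above about 95% and at least 55% of replicates individually reaching it, limit read from the data; inconclusive = only one of the two criteria is met; inactive = neither criterion is met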
# T cruzi growth-3 = Trypanosoma cruzi proliferation inhibition | T. cruzi beta-gal in NIH3T3, GalScreen luminescence, 90 h | inhibition, % at 2.09 µM | actives 21% (n = 5,600) | shares compounds with T cruzi growth-1;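 active = mean inhibition above about 95%, with at least 55% of replicates also reaching it, limit read from the data; inconclusive = meets just one of the two conditions; inactive = meets neither condition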;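 also: plate controls were neutral control median for no effect and positive control median for full effect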
# 3T3 cytotox = kills mouse NIH/3T3 fibroblasts. shares compounds with T cruzi growth-1. NIH/3T3 viability, CellTiter-Glo ATP luminescence, 90 h. cytotoxicity (signal decrease), % at 8.35 µM. actives 14% (n = 5,600). AID 651742;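 active = mean signal decrease across replicates above about 35% based on untreated-well scatter, with enough replicates individually passing, limit read from the data; inconclusive = no rule stated though some were filed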;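 also: 0% = median of neutral control wells and 100% = median of positive control wells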
# 3T3 cytotox 2 = kills mouse NIH/3T3 fibroblasts. shares compounds with T cruzi growth-1. NIH/3T3 viability, CellTiter-Glo ATP luminescence, 90 h. inhibition, % at 24.9 µM. actives 56% (n = 5,600);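 active = mean loss of cell viability signal at or above a set limit, and enough replicates individually reaching it; inconclusive = meets only the mean limit or only the replicate share; inactive = meets neither condition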;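 also: 0% = median of neutral control wells and 100% = median of positive control wells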
# Starred values were filed as active, the others as inactive; ? = inconclusive; . = no result given.
SMILES,T cruzi growth-1,C diff growth,Pf Dd2 growth,T cruzi growth-2,T cruzi growth-3,3T3 cytotox,3T3 cytotox 2
C[C@@H]1CN([C@H](C)CO)C(=O)c2cc(C#CCc3ccccc3)cnc2O[C@@H]1CN(C)C(=O)C1CCCCC1,35,0,-34,.,.,.,.
C[C@@H]1CN([C@H](C)CO)C(=O)c2c(c3ccccc3n2C)-c2ccccc2CO[C@@H]1CN(C)C(=O)N[C@H](C)c1ccccc1,24,-5,-30,.,.,.,.
CO[C@@H]1CN(C)C(=O)c2cc(NC(=O)C3CC3)ccc2OC[C@H](C)N(C(=O)CN2CCOCC2)C[C@H]1C,24,.,11,.,.,.,.
CCCc1cn(CC[C@@H]2CC[C@H](NC(=O)C3CCC3)[C@@H](CO)O2)nn1,.,0,9,.,.,.,.
COc1ccc(NC(=O)Nc2ccc3c(c2)CC(=O)N([C@H](C)CO)C[C@H](C)[C@@H](CN(C)Cc2ccc(Cl)c(Cl)c2)O3)cc1,59,32,-74,.,.,.,.
O=C(c1cnccn1)N1CC[C@@H]2[C@H]1c1cc(-c3ccccc3F)ccc1N[C@@H]2CO,100*,-7,-22,107*,28,20,44*
C[C@H](CO)N1C[C@H](C)[C@@H](CN(C)C(=O)C2CCCCC2)Oc2ncc(C#CCc3ccccc3)cc2C1=O,?,16,-77,94,-19,17,106*
Cc1ccc(S(=O)(=O)Nc2ccc3c(c2)CC(=O)N([C@H](C)CO)C[C@H](C)[C@H](CN(C)C(=O)Nc2ccccc2)O3)cc1,48,-3,-14,.,.,.,.
C[C@@H]1CCCCO[C@H](CN(C)S(=O)(=O)c2ccccc2)[C@@H](C)CN([C@H](C)CO)C(=O)c2cc(NS(=O)(=O)c3cn(C)cn3)ccc2O1,17,-3,12,.,.,.,.
O=C(C[C@H]1CC[C@H](NC(=O)c2ccc3c(c2)OCO3)[C@H](CO)O1)NCc1ccc(Cl)cc1,-13,2,2,.,.,.,.
O=C(C[C@@H]1CC[C@H]2[C@@H](COC[C@@H](O)CN2S(=O)(=O)c2ccccc2)O1)Nc1ccccc1,-14,4,2,.,.,.,.
C[C@@H]1CN([C@H](C)CO)S(=O)(=O)c2ccc(C3=CCCCC3)cc2O[C@@H]1CN(C)C(=O)Cc1ccccc1,103,9,-7,.,.,.,.
C[C@H](CO)N1C[C@H](C)[C@@H](CN(C)S(=O)(=O)c2ccc(Cl)cc2)Oc2ccc(NC(=O)Nc3cccc4ccccc34)cc2C1=O,.,-3,-77,.,.,.,.
COc1ccc2c3c(n(C)c2c1)[C@H](CO)N(C(=O)C1CC1)CC31CCN(C(=O)CN(C)C)CC1,.,-3,-78,.,.,.,.
C[C@H]1CN([C@@H](C)CO)C(=O)c2cc(-c3ccccc3F)cnc2O[C@@H]1CN(C)C(=O)CN(C)C,13,-2,18,.,.,.,.
CCCC#Cc1ccc2c(c1)[C@@H]1[C@@H](CCN1S(=O)(=O)c1ccc(C)cc1)[C@@H](CO)N2C,93,-9,-59,.,.,.,.
Cc1cccc(S(=O)(=O)N2CCCCN3[C@@H](CO)[C@@H](c4ccc(C#CC5CC5)cc4)[C@@H]3C2)c1,65,43,?,.,.,.,.
CCC(=O)N1CCCCN2[C@H](CO)[C@H](c3ccc(/C=C/c4ccccc4)cc3)[C@H]2C1,117*,-6,-18,102*,66,27,105*
C[C@H]1CN([C@@H](C)CO)C(=O)c2cc(NC(=O)Nc3cccc4ccccc34)ccc2O[C@H]1CN(C)Cc1ccc2c(c1)OCO2,100*,1,32,90,93,28,32*
COc1ccc2c3c([nH]c2c1)[C@@H](CO)N(Cc1nccs1)CC31CN(C(=O)C2CCOCC2)C1,.,-3,-68,.,.,.,.
C[C@H]1CN([C@@H](C)CO)C(=O)c2cccc(NC(=O)Nc3ccc4c(c3)OCO4)c2O[C@@H]1CN(C)Cc1ccc(Oc2ccccc2)cc1,92*,3,-15,96*,63,-22,-28
COc1ccc(CN(C)C[C@H]2OCCCC[C@@H](C)Oc3ccc(NS(=O)(=O)c4ccc(OC)cc4)cc3C(=O)N([C@@H](C)CO)C[C@@H]2C)cc1,50,-3,-59,.,.,.,.
O=C(NCC[C@@H]1CC[C@H](NS(=O)(=O)c2ccc(F)cc2)[C@@H](CO)O1)c1ccccc1F,.,0,-9,.,.,.,.
C[C@@H]1CN([C@@H](C)CO)S(=O)(=O)c2ccc(-c3ccncc3)cc2O[C@H]1CN(C)C(=O)c1cccc(F)c1,111*,9,-48,96*,87,10,25*
CCCC#Cc1ccc([C@@H]2[C@@H](C#N)N(C(=O)C3CCC3)[C@@H]2CO)cc1,99*,-19,-14,99*,28,30,33*
SMILES,T cruzi growth-1,C diff growth,Pf Dd2 growth,T cruzi growth-2,T cruzi growth-3,3T3 cytotox,3T3 cytotox 2
O=C(c1ccccc1)N1CC[C@@H]2[C@@H](CO)Nc3ccc(-c4ccccc4F)cc3[C@@H]21,108*,-9,-4,108*,79,8,?
COCC(=O)N(C)C[C@@H]1Oc2cc(-c3ccc(OC)cc3)ccc2S(=O)(=O)N([C@H](C)CO)C[C@H]1C,-6,1,-4,.,.,.,.
COc1ccc(S(=O)(=O)N(C)C[C@@H]2Oc3ccc(NS(=O)(=O)c4ccc(F)cc4)cc3CC(=O)N([C@@H](C)CO)C[C@H]2C)cc1,-23,-1,-73,.,.,.,.
COc1ccc(S(=O)(=O)N(C)C[C@@H]2Oc3c(NC(=O)CCCCCC(=O)Nc4ccccc4N)cccc3C(=O)N([C@@H](C)CO)C[C@@H]2C)cc1,.,1,-67,.,.,.,.
C[C@@H]1CN([C@@H](C)CO)S(=O)(=O)c2ccc(C3=CCCCC3)cc2O[C@@H]1CN(C)C(=O)Cc1ccncc1,97*,-2,-68,89,59,19,32*
COc1cccc(CNC(=O)c2cc3c(c(-c4cccc(-c5ccncc5)c4)n2)[C@H](CCO)N([S@@](=O)C(C)(C)C)C3)c1,100*,.,-78,110*,93,-12,52*
COc1ccc2c3c([nH]c2c1)[C@H](CO)N(Cc1nccs1)CC31CN(Cc2ccncc2)C1,.,10,-34,.,.,.,.
CO[C@@H]1CN(C)C(=O)c2ccc(NC(=O)C3CC3)cc2OC[C@@H](C)N(C)C[C@H]1C,.,.,10,.,.,.,.
C[C@H]1CN([C@@H](C)CO)C(=O)c2cc(NC(=O)NC3CCCCC3)ccc2O[C@@H]1CN(C)Cc1ccc2c(c1)OCO2,-23,-2,-12,.,.,.,.
CC(C)NC(=O)N(C)C[C@H]1Oc2cc(C#Cc3ccc(F)cc3)ccc2S(=O)(=O)N([C@@H](C)CO)C[C@H]1C,107*,-4,-2,105*,21,-16,19
C[C@@H]1CCCCO[C@H](CN(C)C(=O)Nc2ccc3c(c2)OCO3)[C@H](C)CN([C@@H](C)CO)C(=O)c2cc(NC(=O)Nc3ccc4c(c3)OCO4)ccc2O1,60,.,-23,.,.,.,.
CC(=O)N(C)C[C@H]1Oc2ncc(-c3ccccc3F)cc2C(=O)N([C@@H](C)CO)C[C@@H]1C,26,0,40,.,.,.,.
COc1ccc2c3c([nH]c2c1)[C@H](CO)N(Cc1cc(F)ccc1F)CC31CN(C(=O)CN(C)C)C1,.,-3,?,.,.,.,.
C[C@@H]1CCCCO[C@H](CN(C)Cc2ccc(Cl)c(Cl)c2)[C@@H](C)CN([C@@H](C)CO)C(=O)c2cc(N(C)C)ccc2O1,106*,.,-79,100*,106*,15,106*
